# Screens from PubChem BioAssay.
# CtBP-E1A inh – blocks the CtBP interaction with E1A; AID 651724; AlphaScreen GST-E1A/His-CtBP binding, 1536-well; stronger effect = lower value; actives 0.49% (n = 340,000); activity change, % (no concentration beside the values); in the data active means activity change below about -65%; inconclusive means mostly about -30% to -63%
#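 Protein mix (5X: 125 nM each GST-E1A, His-CtBP) was incubated with pinned compound 2 h at 37 deg C in dark, in 50 mM Tris pH 8.0 buffer with 300 mM NaCl. Glutathione donor and nickel acceptor beads followed; AlphaScreen signal read after 1 h.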
# Gal4-VP16 FLuc – Gal4-VP16 reporter inhibition counter-screen | actives 3.5% (n = 310,000) | Drosophila S2 Gal4-VP16 UAS-luciferase, luminescence, 20 h | Potency, µM (highest dose often 53.6 µM), inactives show at the top dose activity, negative = inhibition, usual class: inhibitors;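 further: Gal4-VP16 expression switched on by copper sulfate through the metallothionein promoter; potency means the concentration at half of the fitted maximal effect; nearly all actives have a fitted effect of over 50% in size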
# PKM2 act – PKM2 (human) enzyme activation. P14618. purified PKM2, Kinase-Glo ATP luminescence, activation; response scale: 0% is enzyme alone, no compound. Potency, µM (highest dose often 57.5 µM), for the others: top-dose activation, usual class: activators. actives 0.34% (n = 260,000); further: potency means the concentration at half of the fitted maximal effect; nearly all actives have a fitted effect of over 55% in size
#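 Purified hPK-M2 (>95% pure) converted ADP (0.1 mM final) to ATP with 0.5 mM PEP in 50 mM imidazole pH7.2, KCl, MgCl2, Tween 20, BSA; 1 h at room temperature. ATP detected by Kinase-Glo luminescence.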
# RORg inh – blocks mouse ROR gamma transcriptional activity; AID 2551; Drosophila S2 Gal4-RORgamma UAS-luciferase reporter, 20 h; Potency, µM (doses to about 53.6 µM), for the others: top-dose activity change, negative = inhibition, hits mostly inhibitors; actives 5.4% (n = 310,000); P51450; further: potency means the concentration at half of the fitted maximal effect; nearly all actives have a fitted effect of over 60% in size
#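 Compounds are pin-transferred onto Drosophila Schneider cells expressing a copper-inducible Gal4–ROR gamma transactivation domain fusion. After 1 hr, copper sulfate is added to 700 uM final; luciferase is read 20 hr later.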
# Six1-Eya2 blk – inhibitors of human Six1/Eya2 interaction; AlphaScreen GST-Six1/His-Eya2 binding, biochemical; stronger effect = lower value; activity change, % (test concentration not listed); actives 0.56% (n = 360,000); AID 651725; in the data active means activity change below about -65%; inconclusive means mostly about -30% to -63%
# Target sequence (O00167 whole entry, looked up): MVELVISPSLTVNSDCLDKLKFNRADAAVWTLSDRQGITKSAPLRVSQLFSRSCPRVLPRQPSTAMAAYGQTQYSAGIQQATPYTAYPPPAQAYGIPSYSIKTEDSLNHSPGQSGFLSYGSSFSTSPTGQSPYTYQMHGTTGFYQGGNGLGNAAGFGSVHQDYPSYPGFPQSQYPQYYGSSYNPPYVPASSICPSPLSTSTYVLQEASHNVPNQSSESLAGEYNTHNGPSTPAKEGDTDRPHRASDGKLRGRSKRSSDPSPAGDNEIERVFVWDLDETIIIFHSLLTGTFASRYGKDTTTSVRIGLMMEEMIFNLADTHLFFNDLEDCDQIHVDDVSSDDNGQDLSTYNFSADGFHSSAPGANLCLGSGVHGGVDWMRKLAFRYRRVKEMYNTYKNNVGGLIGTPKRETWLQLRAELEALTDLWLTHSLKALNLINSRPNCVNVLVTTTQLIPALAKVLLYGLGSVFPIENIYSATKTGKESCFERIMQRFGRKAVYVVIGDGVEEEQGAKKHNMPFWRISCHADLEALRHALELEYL
# Target sequence (Q15475 whole entry, looked up): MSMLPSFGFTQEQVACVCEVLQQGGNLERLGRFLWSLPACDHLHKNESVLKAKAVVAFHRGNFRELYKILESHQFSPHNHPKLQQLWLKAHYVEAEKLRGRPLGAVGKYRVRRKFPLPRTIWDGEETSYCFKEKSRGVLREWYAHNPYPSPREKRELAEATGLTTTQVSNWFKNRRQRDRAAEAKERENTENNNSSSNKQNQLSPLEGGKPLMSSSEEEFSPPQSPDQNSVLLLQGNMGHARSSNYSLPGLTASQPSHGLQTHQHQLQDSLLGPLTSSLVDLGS
#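 AlphaScreen with GST-Six1 and His-Eya2 (5X mix: 250 nM and 500 nM), glutathione donor and nickel acceptor beads; buffer 50 mM Tris pH 8.0, 300 mM NaCl, 1 mM TCEP; 1 h at 37 C in the dark.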
# The depositor's hits bear a star; ? = inconclusive; · = no result given; [ ] = dose if it differs, or a comment. Only some compounds are listed: those with a hit (about 5.6% of all), similar ones and a draw of the others. Unless noted, the call rests on the fitted dose curve; in most records, active means well fitted curve in the direction sought with a large enough effect; inconclusive means small, poorly fitted or top-dose-only effect, or another doubt; inactive means no such curve, though single readings can be large; an effect the other way counts as inactive or inconclusive. On the % scale 0 is the no-effect control and ±100 the full control effect.
SMILES,CtBP-E1A inh,Gal4-VP16 FLuc,PKM2 act,RORg inh,Six1-Eya2 blk
COc1ccnc(N=CNOCc2cccc(C(F)(F)F)c2)c1C#N,6,-4%,0%,22%,-16
COc1cccc(C(=O)Nc2nnc(-c3ccc(F)cc3)o2)c1,-4,1.8µM*,-3%,5µM*,-19
NC(=O)COC(=O)c1cccc(S(=O)(=O)N2CCN(c3ccccc3)CC2)c1,·,-1%,1%,42%,0
Cc1sc2nc(COC(=O)c3ccc(O)cc3)[nH]c(=O)c2c1C,-11,4%,-1%,-18%,0
N#C/C(=N\Nc1ccc(Cl)cc1)C(=N)N1CCCCC1,-2,-18%,11%,8%,-13
O=S(=O)(NNc1ncc(C(F)(F)F)cc1Cl)c1ccc(F)cc1F,·,·,·,·,-1
C/C(=N/NC(=O)c1cccs1)c1c(C)[nH]n(-c2nc3ccccc3s2)c1=O,?,2µM*,-87%,1.4µM*,?
Cc1cc(C(=O)N/N=C/c2ccc(N(C)C)cc2)c2ccccc2n1,0,-7%,-1%,16µM*,-7
S=c1[nH]nc(CSCCOc2ccc(Cl)cc2Cl)o1,-8,3.2µM*,-29%,4µM*,-2
N=C1S/C(=C\c2ccco2)C(=O)N1c1nccs1,·,0.22µM*,-17%,0.018µM*,-6
O=C(c1cc2ccccc2[nH]1)N(Cc1cccnc1)CC1CCCN(C2CCCCC2)C1 (stereo not drawn),-1,11%,·,33%,2
CC[C@]12CCCN3CCc4c(n(c5ccccc45)C(=O)C1)[C@H]32,·,4%,·,0%,·
Cc1cc(C)cc(NC(=S)Nc2ccc(Cl)c(Cl)c2)c1,-3,?,4%,10µM*,-8
CC1CC(=S)Nc2ccccc2S1 (stereo not drawn),-19,4µM*,-7%,?,-2
Cc1cccc(-n2ncc3c(NNC(=O)c4ccco4)ncnc32)c1,-4,7.9µM*,0%,7.1µM*,2
O=[N+]([O-])c1ccc(/C=N/Nc2ncc(-c3ccccc3)cn2)cc1,·,-1%,1%,-12%,4
CCOc1ccc2nc(NC(=O)c3ccccn3)sc2c1,?,2.8µM*,-36%,0.71µM*,?
C=C(C)CNC(=S)NNC(=O)c1ccco1,13,5µM*,1%,3.5µM*,8
C/C(=N/O)c1ccccn1,?,1%,-3%,-28%,?
O=C(NC(=S)NCC1CCCO1)C(c1ccccc1)c1ccccc1 (stereo not drawn),-6,6.3µM*,-3%,7.1µM*,0
O=C(N/N=C1\C(=O)c2cccc3cccc1c23)c1ccc(O)cc1,-2,0.32µM*,-2%,0.071µM*,-9
COc1cccc(C2=Nn3c(nnc3-c3ccc(OC)cc3OC)SC2)c1,·,-9%,·,5%,·
COc1ccc2ccccc2c1/C=N/Nc1ccc(Cl)c(C(=O)O)c1,-24,7%,4%,-29%,-21
O=C(Nc1ccccc1Cl)Oc1ccc(-c2ccccc2)cc1,·,-5%,6%,0%,0
COc1cc(SC)ccc1C(=O)Nc1ccc(C)cc1C,1,3%,-5%,35%,7
SMILES,CtBP-E1A inh,Gal4-VP16 FLuc,PKM2 act,RORg inh,Six1-Eya2 blk
COc1cc(CCCN2C(=S)NC[C@@H]2CC2CCCCC2)cc(OC)c1OC,0,?,-1%,4µM*,14
Cc1cccc(NC(=O)CCC(=O)N/N=C/c2ccc(O)cc2O)c1,-84*,0%,·,-42%,?
CC(C)N(Cc1nc(-c2ccc3c(c2)OCO3)no1)Cc1nccn1C,·,-8%,-2%,14µM*,-4
CNC(=S)Nc1ccc(OCc2ccccc2)cc1,4,?,3%,4µM*,-9
COc1ccccc1NC(=S)NCCc1ccc(F)cc1,-1,-2%[10 µM],1%,5µM*,0
COc1ccc(-n2c(SCC(=O)Nc3cc(C)on3)nc3c(c2=O)SC(C)C3)cc1 (stereo not drawn),-5,·,·,·,4
Cc1cc2ncc(-c3ncc(C(F)(F)F)cc3Cl)cn2n1,14,10µM*,-31%,7.9µM*,6
CC1CN(C(=O)N2c3ccccc3Sc3ccccc32)CC(C)O1 (stereo not drawn),-2,3.5µM*,3%,31%,2
N#Cc1cnn2c(-c3ccccc3)ccnc12,0,6%,0%,0%,22
Cn1c(N)c(C(=O)COC(=O)CNC(=O)c2ccccc2F)c(=O)n(C)c1=O,-13,·,·,·,6
Cc1cccc(N2CC(O)(c3cccs3)[N+]3=C2CCCC3)c1C (stereo not drawn),0,35µM*,14%,8%,13
Cc1ccc2oc(C(=O)N3CCN(CC(=O)NC(C)C)CC3)c(C)c2c1,-4,-2%,-5%,-10%,-8
CC1CC(=O)Nc2ccccc2N1C(=O)Cn1cnc2ccccc2c1=O (stereo not drawn),·,·,·,·,2
Cn1ccnc1C1CCCCN1Cc1nc(Cc2ccccc2F)no1 (stereo not drawn),4,9%,3%,?,0
O=C(N/N=C/c1cccs1)c1cccnc1,-4,-25%,-9%,?,-8
COc1ccc(OCC(=O)Nc2ccc(NC(=O)c3cccs3)c(OC)c2)cc1,3,-17%,1%,-2%,6
CCC(C)c1ccc(C(C)NC(=S)NC2CCCCC2)cc1 (stereo not drawn),-23,2µM*,-1%,2.8µM*,13
CCOC(=O)C1=NN(C(=O)Cc2ccccc2)C(O)(c2ccc(Cl)cc2)C1 (stereo not drawn),2,10µM*,-6%,5.6µM*,0
CC(C)c1ccc(-c2csc3nc[nH]c(=O)c23)cc1,·,-11%,-3%,?,2
Cc1ccc2nc(-c3cccnc3)c(Nc3ccccc3C)n2c1,-13,2%,1%,-6%,-12
Cc1n[nH]c(=S)n1/N=C/c1ccccc1OCc1ccc(Cl)cc1,-3,?,4%,4.5µM*,-9
COC(=O)c1ccc(NC(=O)CSc2nn3c(=O)c(C)nnc3s2)cc1,-93*,-1%,-1%,-19%,-67*
COc1ccccc1NC(=S)NC(=O)/C=C/c1ccco1,-11,20µM*,22%,13µM*,-26
O=C(NC(=S)Nc1ccc(N2CCOCC2)c(Cl)c1)C(c1ccccc1)c1ccccc1,0,5.6µM*,3%,2.8µM*,-18
NC(=O)Cc1ccc(Nc2nnc(-c3ccccc3)c3ccccc23)cc1,1,22µM*,0%,?,0
